Experimental data published in PubChem BioAssay AID588856 (National Center for Advancing Translational Sciences (NCATS), 2011).
Among all 410,000 compounds or so, about 3,100 (0.76%) were called active. Many of the other results were omitted from the sample, so actives are more common in it than they were. A number with no mark means an inactive call. Calls come from the whole dose curve; as a rule, active = well fitted cell-killing curve with a large enough effect; inactive = no such curve, though single readings can be large or run the other way.

test: qHTS for Inhibitors of TGF-b: Cytotox Counterscreen; settings: HepG2 CAGA-GFP viability, ATP luminescence, 18 h; series mostly up to 46.1 µM; activity change, negative = cytotoxicity: at the top concentration
Summary of the method: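 CellTiter-Glo luminescence gave cytotoxicity after 18 hours at 37 degrees C. The cells were HepG2 CAGA-GFP in 1% FBS DMEM, stimulated with 500 pg/mL TGF-beta after compound addition. %Activity was normalised to no-cell wells (complete cell-killing) and DMSO (no toxicity), and curves were fitted and classified.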
Potency is the fitted concentration of half-maximal effect.

First: CCC(C)N(c1ccc(/C=C/c2ccnc3ccccc23)cc1)C(C)CC (stereo not given)
Second: CN(C)c1ccc(/C=C/C=C/c2ccnc3ccccc23)cc1
The “activity change, negative = cytotoxicity” value of the first is higher: -3.27% for the first, -45.3% for the second.

Going from `Cc1cccc(NC(=O)N2CCC(CN3CCc4ccccc4C3)CC2)c1C` to `COc1ccc(-c2nc(CN3CCC(C(=O)NCc4ccccc4)CC3)c(C)o2)cc1OC`, the “activity change, negative = cytotoxicity” value falls from -0.594% to -2.01%.

First: Cc1ccccc1Cn1c2ccccc2c2cnn(CC(=O)NCc3ccco3)c(=O)c21
Second: CCCN(CCC)CCCNC(=O)Cn1ncc2c3ccccc3n(Cc3ccccc3)c2c1=O
The “activity change, negative = cytotoxicity” value of the first is higher: -11.1% for the first, -15.3% for the second.

Compared with `O=C(CSc1oc(-c2ccco2)nc1S(=O)(=O)c1ccc(Cl)cc1)c1ccccc1`, `O=C(CSc1oc(-c2ccc(F)cc2)nc1S(=O)(=O)c1ccc(Br)cc1)NC1CCCCC1` is higher in “activity change, negative = cytotoxicity” value: -1.63% for the first, 2.9% for the second.

Compared with `COC(=O)CC1Oc2ccccc2-n2cc(-c3ccccc3)nc21` (stereo not given), `CCc1cccc(NC(=O)c2cc(-c3ccccc3)n[nH]2)c1` is lower in “activity change, negative = cytotoxicity” value: -5.42% for the first, -12.5% for the second.

First: CCOc1ccc(C(=O)Nc2ccc3nc4c(c(Nc5ccccc5OC)c3c2)CCCC4)cc1
Second: COc1ccc(Nc2ncc(C(=O)Nc3cc(C)ccc3OC)c3ccccc23)cc1
The “activity change, negative = cytotoxicity” value of the first is lower: -37.6% for the first, 2.26% for the second.

Compared with `COc1cc(/C=C/C(=O)O)cc(S(=O)(=O)Nc2ccccc2SC)c1OC`, `COc1ccc(/C=C/c2ccccn2)cc1OC` is lower in “activity change, negative = cytotoxicity” value: 22.3% for the first, 0.583% for the second.

Going from `COCCCNC(=O)c1c(NC(=O)c2cc(=O)c3cc(C)c(C)cc3o2)sc2c1CCCC2` to `Cc1ccc2c(=O)cc(C(=O)Nc3sc4c(c3C(=O)NCc3cccnc3)CCCC4)oc2c1`, the “activity change, negative = cytotoxicity” value falls from 2.12% to -33.8%.

Compared with `OC(Cc1ccc2ccccc2n1)c1ccc(Cl)c(Cl)c1` (stereo not given), `O=c1cc2nc(-c3ccccc3)nc(SCCOc3ccc(Cl)cc3)n2[nH]1` is higher in “activity change, negative = cytotoxicity” value: -20.4% for the first, -2% for the second.

Going from `C/C=C/NNC(=O)Cc1ccc(OC)cc1` to `Cc1nc(SCC(=O)Nc2ccc(C(=O)O)cc2)n[nH]1`, the “activity change, negative = cytotoxicity” value rises from -54.5% to -5.27%.

First: Cc1cccc(-c2nc(SCc3ccc(Br)cc3)n3[nH]c(=O)cc3n2)c1
Second: Cc1cccc(-n2c(SCC(N)=O)nc3c(oc4ccccc43)c2=O)c1
The “activity change, negative = cytotoxicity” value of the first is higher: 0.961% for the first, -24.7% for the second.

Compared with `Nc1ccc(/C=C/c2ccnc3ccccc23)c([N+](=O)[O-])c1`, `CN(C)c1ccc(/C=C/c2c3ccccc3nc3ccccc23)cc1` is higher in “activity change, negative = cytotoxicity” value: -3.67% for the first, 1.81% for the second.

Going from `COc1cccc(CNC(=O)c2ccc3c(c2)sc2nc(-c4cccc(OC)c4)cn23)c1` to `Cc1ccc(-c2cn3c(n2)sc2cc(C(=O)NCc4cccs4)ccc23)c(C)c1`, the “activity change, negative = cytotoxicity” value rises from -20.8% to -1.61%.

Compared with `Cc1cc(C)cc(Nc2ncnc3onc(-c4ccc(F)cc4)c23)c1`, `CN1C(=O)c2[nH]nc(-c3ccc(F)cc3)c2C1c1ccccn1` (stereo not given) is higher in “activity change, negative = cytotoxicity” value: -30.7% for the first, -6.9% for the second.

Going from `C=COC(=O)N1CCN(/[N+]([O-])=N/Oc2ccc([N+](=O)[O-])cc2[N+](=O)[O-])CC1` to `COc1cc(C(=O)N2CCC(c3ccncc3)CC2)cc(OC)c1OC`, the “activity change, negative = cytotoxicity” value rises from -67.7% to -29.2%.

Going from `Cc1cccc(NS(=O)(=O)c2ccc(-c3cnc(C4CC4)o3)cc2)c1` to `Cc1ccc(-c2nc(S(=O)(=O)c3ccc(C)cc3)c(N3CCCCCC3)o2)cc1`, the “activity change, negative = cytotoxicity” value falls from -18.6% to -18.7%.

Going from `CCn1c(=O)c(=O)[nH]c2c(=O)oc3ccc(S(=O)(=O)Nc4ccc(OC)cc4)cc3c21` to `CCc1ccc(NS(=O)(=O)c2ccc3[nH]cc(C(=O)NCCc4cccc(C)c4)c(=O)c3c2)cc1`, the “activity change, negative = cytotoxicity” value falls from 0.0878% to -5.43%.

Compared with `Cc1ccc(-c2cc(C(F)(F)F)c(C#N)c(SCC(=O)Nc3ccccc3)n2)cc1`, `O=C(COc1ccccc1C(=O)Nc1ccccc1)Nc1cccc(F)c1` is higher in “activity change, negative = cytotoxicity” value: -57.5% for the first, -3.03% for the second.

First: COc1c(Cl)cc(Cl)cc1C(=O)Nc1cccc2cccnc12
Second: O=C(Nc1cccc2cccnc12)C(F)(F)F
The “activity change, negative = cytotoxicity” value of the first is higher: -2.38% for the first, -32.1% for the second.

Compared with `Clc1cccc[n+]1CCCC[n+]1ccccc1Cl`, `COc1cccc(CNC(=O)C(=O)NCC(c2cccs2)S(=O)(=O)c2ccccc2)c1` (stereo not given) is higher in “activity change, negative = cytotoxicity” value: -52% for the first, -3.22% for the second.

First: Cc1ccccc1-c1nc2cc(NC(=O)c3cccc(OCCC(C)C)c3)ccc2o1
Second: COc1ccc2oc(-c3ccc(C)c(NC(=O)c4sc5ccccc5c4Cl)c3)nc2c1
The “activity change, negative = cytotoxicity” value of the first is higher: 2.29% for the first, -8.16% for the second.

Compared with `COc1cc(OC)c2c(c1C(CCN1CCCCC1)c1ccc(N(C)C)cc1)OC(=O)CC2c1ccc(N(C)C)cc1` (stereo not given), `CCc1nc2ccc(C(=O)Nc3ccc(OC)c(OC)c3)cn2c1N(C)C(=O)c1cccc(OC)c1` is lower in “activity change, negative = cytotoxicity” value: 4.96% for the first, -0.381% for the second.

First: COc1cc(/C=C/C(=O)OCC(=O)Nc2cccc(Oc3ccccc3)c2)ccc1O
Second: COc1ccccc1CNC(=O)CCn1c(=O)c2ccccc2n(CC(=O)Nc2cccc(Cl)c2)c1=O
The “activity change, negative = cytotoxicity” value of the first is higher: 3.37% for the first, -16.8% for the second.

Compared with `COc1cc(OC)cc(C(=O)Nc2ccc3nc(Nc4cccc(C(F)(F)F)c4)cc(C)c3c2)c1`, `Cc1onc(-c2ccc(F)cc2F)c1C(=O)Nc1cccc(C(F)(F)F)c1` is higher in “activity change, negative = cytotoxicity” value: -36.6% for the first, -16.8% for the second.

Compared with `COc1ccc(NC(=O)Cn2c(=O)n(CCC(C)C)c(=O)c3cccnc32)cc1Cl`, `CCOC(=O)CSc1nc2c(c(=O)n(Cc3ccccc3Cl)c(=O)n2C)n1C` is lower in “activity change, negative = cytotoxicity” value: -15.1% for the first, -17.5% for the second.

Compared with `CCCCN1C(N)=NC[C@@H]1CC1CCCCC1`, `CN(C)C1=NC[C@H](Cc2ccccc2)N1CCc1ccc(F)cc1` is lower in “activity change, negative = cytotoxicity” value: 9.04% for the first, -8.32% for the second.

First: CC(NC(=O)CCc1cn(Cc2ccccc2Cl)c2ccccc12)c1ccccc1 (stereo not given)
Second: CCOc1ccc(Nc2c(S(=O)(=O)c3ccccc3)cnc3ccccc23)cc1
The “activity change, negative = cytotoxicity” value of the first is lower: -40.5% for the first, -11.6% for the second.

First: Cc1cc(OC(C)C(=O)Nc2sc3c(c2C(N)=O)CCCC3)ccc1Cl (stereo not given)
Second: Cc1ccc(C)c(OCC(=O)Nc2sc3c(c2C#N)CCCC3)c1C
The “activity change, negative = cytotoxicity” value of the first is higher: -2.1% for the first, -5.1% for the second.

Compared with `O=C(Cn1ncn2nc(-c3cccs3)cc2c1=O)NCc1cccc(Br)c1`, `COc1cccc(Cn2c(CNS(=O)(=O)c3ccc(Cl)s3)nc3cccnc32)c1` is lower in “activity change, negative = cytotoxicity” value: -4.13% for the first, -23.5% for the second.

First: CCOC(=O)N1CCc2c(sc3c2C(=O)NC(c2ccccc2F)N3)C1 (stereo not given)
Second: CCOc1ccccc1C(=O)NC1(C(F)(F)F)NC(=O)N(CCc2ccc(OC)c(OC)c2)C1=O (stereo not given)
The “activity change, negative = cytotoxicity” value of the first is lower: -25.8% for the first, 2.01% for the second.

First: COc1ccc(N2CCN(c3nc(-c4ccccc4F)nc4ccccc34)CC2)cc1
Second: Cc1cc(N2CCN(c3cccc(C(F)(F)F)c3)CC2)n2nc(-c3ccccc3)nc2n1
The “activity change, negative = cytotoxicity” value of the first is lower: -3.07% for the first, 1.82% for the second.

Compared with `O=C(O)c1ccc(Nc2nc(-c3ccccc3)c3cc(Br)ccc3n2)cc1`, `CCOc1ccc(Nc2nc3c(S(=O)(=O)c4cccc(Cl)c4)nnn3c3ccsc23)cc1` is lower in “activity change, negative = cytotoxicity” value: 1.26% for the first, -14.5% for the second.

Going from `CC(C)Cn1c(=O)c2ccccc2n2c(-c3cccc(Cl)c3)nnc12` to `CCOc1cccc2cc(-c3cn4c(n3)sc3cc(C)ccc34)c(=O)oc12`, the “activity change, negative = cytotoxicity” value rises from -27.9% to -0.0206%.

First: Cc1nnc2n1N=C(c1ccc3c(c1)NC(=O)CO3)CS2
Second: Cc1cccc(CN2Cc3cccc4c3[C@H](C=CC4)CC2=S)c1
The “activity change, negative = cytotoxicity” value of the first is higher: -0.995% for the first, -24% for the second.

Compared with `O=C(Nc1ccc([N+](=O)[O-])cc1)c1cnn2c1NC(=C1CC1)C=C2C(F)F`, `COc1cc(NC(=O)CCn2nc(C)cc2C)cc(OC)c1OC` is higher in “activity change, negative = cytotoxicity” value: -31.1% for the first, -1.73% for the second.

Compared with `CCc1nc2ccc(C(=O)N(C)CCN(C)C)cn2c1N(CC)CCOC`, `CCOCCCNC(=S)Nc1ccc2nc(N3CCN(CC)CC3)cc(C)c2c1` is lower in “activity change, negative = cytotoxicity” value: 5.27% for the first, -13.3% for the second.

Compared with `CC(C)(C)OC(=O)C[C@@H]1C/C=C\C[C@@H](CC(=O)N[C@H](CO)Cc2ccccc2)C(=O)NC[C@@H](c2ccccc2)OC1=O`, `O=C(N[C@@H]1C/C=C\C[C@@H](CC(=O)N(CCO)Cc2ccccc2)C(=O)N[C@H](Cc2ccccc2)COC1=O)OCC1c2ccccc2-c2ccccc21` is lower in “activity change, negative = cytotoxicity” value: -6.66% for the first, -12.3% for the second.

For `CCOC(=O)c1cnc2sccn2c1=O`, the “activity change, negative = cytotoxicity” value was -1.63%.

In the case of `CCN(CC)CCNC(=O)Cn1ncc2c3ccccc3n(Cc3ccccc3C)c2c1=O`, the Potency is reported as 15.8 µM (active).
In the case of `COc1ccccc1Nc1c2c(nc3ccc(NC(=O)/C=C/c4cc(OC)c(OC)c(OC)c4)cc13)CCCC2`, the Potency is reported as 5.62 µM (active).
With `COC(=O)c1sc(-c2ccc(C(C)(C)C)cc2)cc1NC(=O)/C=C/C(=O)O` the Potency was 7.08 µM (active).
In the case of `Cc1ccc(-c2nc(SCc3ccc(Br)cc3)n3[nH]c(=O)cc3n2)cc1`, the Potency is reported as 5.01 µM (active).
With `Cc1cc(NS(=O)(=O)c2ccc3oc(=O)c4ncn(C)c4c3c2)ccc1Br` the Potency was 11.2 µM (active).
With `CC(=O)/C(=N\Nc1ccc(Cl)cc1Cl)Sc1cccc2cccnc12` the Potency was 3.98 µM (active).
With `COc1ccc(C(=O)Nc2ccccc2C(=O)N/N=C/c2ccc(O)c(OC)c2)cc1` the Potency was 3.55 µM (active).
For `COc1cc(NC(=O)c2[nH]cnc2C(N)=O)cc(C(=O)Nc2cccc(C(F)(F)F)c2)c1`, the Potency was 7.08 µM (active).
For `CCCC[C@@H]1CN=C(N)N1CCc1cc(C(F)(F)F)cc(C(F)(F)F)c1`, the Potency was 15.8 µM (active).
In the case of `NC1=CC(=O)C(=O)c2cccnc21`, the Potency is reported as 6.31 µM (active).
In the case of `O=c1c2cc(Br)ccc2nc(-c2cccc(Cl)c2)n1O`, the Potency is reported as 15.8 µM (active).
In the case of `COc1ccc(C2=Nn3c(nnc3-c3ccccc3OC)SC2)cc1OC1CCCC1`, the Potency is reported as 17.8 µM (active).
With `CCc1nc2ccc(C(=O)Nc3cccc(OC)c3)cn2c1N(CCC(C)C)CCN(C)C` the Potency was 11.2 µM (active).
With `O=C(C[C@H]1C/C=C\C[C@@H](NC(=O)OCC2c3ccccc3-c3ccccc32)C(=O)O[C@@H](c2ccccc2)CNC1=O)N[C@H](CO)Cc1ccccc1` the Potency was 12.6 µM (active).
For `O=C(CCl)Nc1cccc(CP(=O)(c2ccccc2)c2ccccc2)c1`, the Potency was 15.8 µM (active).
For `COc1ccc(C(=O)Nc2ccc3nc(N4CCCCC4)cc(C)c3c2)cc1OC`, the Potency was “inactive”.
With `CCN1CCN(c2cc(C)c3cc(NC(=O)c4cc(Cl)ccc4OC)ccc3n2)CC1` the Potency was 11.2 µM (active).
For `CNC[C@H](CC1CCCCC1)NC[C@H](NCCC1CCCC1)[C@H](C)O`, the Potency was 15.8 µM (active).
In the case of `CCOC(=O)c1cnc2nc(SCc3ccccc3Cl)[nH]n2c1=O`, the Potency is reported as 2.82 µM (active).
With `CC(C)S(=O)(=O)c1oc(-c2ccc(F)cc2)nc1S(=O)(=O)c1ccc(F)cc1` the Potency was 2 µM (active).
